The campaign covered roughly 310,000 compounds. About 14,000 (4.5%) showed an effect of 50% or more. Effects have a minus sign here. This is one part of a sample in which strong results are shown more often than they occur.
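Further: peak tail current of the secondary pulse compared with the same well before compound.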

The target in this assay is human ether-à-go-go-related gene (hERG) potassium channel (human, UniProt Q12809). As to the kind of experiment: primary screen, population patch clamp on CHO cells stably expressing hERG; higher = less effect of the substance.
human ether-à-go-go-related gene (hERG) potassium channel, sequence (Q12809 whole entry, looked up): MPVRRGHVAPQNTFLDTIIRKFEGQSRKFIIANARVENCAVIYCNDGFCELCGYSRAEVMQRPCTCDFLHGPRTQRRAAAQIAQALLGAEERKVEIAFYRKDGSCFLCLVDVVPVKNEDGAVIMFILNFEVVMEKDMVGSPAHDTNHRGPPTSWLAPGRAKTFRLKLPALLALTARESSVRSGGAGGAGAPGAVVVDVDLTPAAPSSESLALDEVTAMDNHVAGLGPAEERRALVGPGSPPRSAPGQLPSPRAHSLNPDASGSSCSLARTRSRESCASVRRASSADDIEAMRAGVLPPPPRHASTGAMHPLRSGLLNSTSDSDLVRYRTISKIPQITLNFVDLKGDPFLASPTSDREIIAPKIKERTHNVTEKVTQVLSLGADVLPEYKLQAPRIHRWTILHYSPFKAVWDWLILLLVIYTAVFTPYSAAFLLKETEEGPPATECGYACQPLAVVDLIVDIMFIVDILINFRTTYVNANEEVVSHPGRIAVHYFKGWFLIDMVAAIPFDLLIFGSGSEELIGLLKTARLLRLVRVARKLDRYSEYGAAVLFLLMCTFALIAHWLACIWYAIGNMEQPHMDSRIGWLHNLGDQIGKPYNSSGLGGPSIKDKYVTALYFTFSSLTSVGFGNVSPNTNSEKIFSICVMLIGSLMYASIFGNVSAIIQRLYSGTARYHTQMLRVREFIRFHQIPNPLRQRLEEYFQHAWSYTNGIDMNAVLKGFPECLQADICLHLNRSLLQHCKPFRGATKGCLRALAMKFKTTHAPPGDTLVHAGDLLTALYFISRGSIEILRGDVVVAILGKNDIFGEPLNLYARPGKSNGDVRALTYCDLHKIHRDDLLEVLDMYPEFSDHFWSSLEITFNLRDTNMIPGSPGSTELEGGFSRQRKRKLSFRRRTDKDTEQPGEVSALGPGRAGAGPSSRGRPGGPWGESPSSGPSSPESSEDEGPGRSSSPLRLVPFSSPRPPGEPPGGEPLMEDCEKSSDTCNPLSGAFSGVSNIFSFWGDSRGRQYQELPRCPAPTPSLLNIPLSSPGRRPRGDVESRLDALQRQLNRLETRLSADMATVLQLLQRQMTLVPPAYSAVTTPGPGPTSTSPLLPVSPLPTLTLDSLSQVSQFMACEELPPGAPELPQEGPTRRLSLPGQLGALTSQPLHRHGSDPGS
On to `CCC1C(=O)C(CC)C(c2ccccc2)NC1c1ccccc1` (stereo not drawn), for which the “hERG current change (%, negative = inhibition) at 10uM” value is on record as 11.9%.

Turning to `CC(C)n1cc(CN2CCCC(CO)(Cc3cccc(Cl)c3)C2)cn1` (stereo not drawn), the “hERG current change (%, negative = inhibition) at 10uM” value was -24%. The value for `Cc1cccc(CN2CCN(C3CCCC3)C(CCO)C2)n1` (stereo not drawn) was 3.1%; that for `Cc1cc([N+](=O)[O-])nn1CC(=O)Nc1c(C)n(C)n(-c2ccccc2)c1=O` was 18.4%; that for `O=C(c1nn(Cc2ccccc2)c(=O)c2ccccc12)N1CCc2ccccc2C1` was -29%. The value for `COc1ccc2nc(NC(=O)C34CC5CC(CC(NC(C)=O)(C5)C3)C4)sc2c1` was -11.1%; that for `Br.CC(C)(C)c1ccc(OCC(=O)NN2Cc3ccccc3C2=N)cc1` was -65.5%; that for `Cc1cc(C=C(C#N)C#N)ccc1N1CCCC1` was -65%. As for `O=C(CNC(=S)N(Cc1ccccc1)Cc1cccnc1)NCCc1ccccc1`, the “hERG current change (%, negative = inhibition) at 10uM” value was -41.3%. In the case of `Cc1ccc(S(=O)(=O)N2CCN(C)CC2)c(C)c1N(C)S(=O)(=O)c1ccc(Cl)cc1` it was -68.7%. In the case of `O=C(NCCCCNC(=O)c1ccc(F)cc1)c1ccc(F)cc1` it was 13.3%.

Turning to `CCOc1cc(CNC(CC)CO)ccc1OCC(=O)Nc1cccc(C(F)(F)F)c1` (stereo not drawn), the “hERG current change (%, negative = inhibition) at 10uM” value was -68.3%. The value for `CCn1ncc(Br)c1C(=O)Nc1ccc(Cl)cn1` was -7.49%; that for `CC(C)CCNC(=O)C1CCCN(S(=O)(=O)c2ccc(-n3cnnn3)cc2)C1` (stereo not drawn) was 22.5%. The value for `NC(=S)N/N=C\c1c(OCc2ccccc2Cl)ccc2ccccc12` was -2.61%; that for `CS(=O)(=O)c1ccc(C(=O)OCC(=O)NC2CCS(=O)(=O)C2)cc1[N+](=O)[O-]` (stereo not drawn) was 10.3%.

Turning to `CC(=O)Nc1nc(SCc2ccc(Cl)cc2Cl)n[nH]1`, the “hERG current change (%, negative = inhibition) at 10uM” value is listed as 16.4%. Consider `Cc1nc2ccccc2n1CCN1CCOCC1.Cl`, for which the “hERG current change (%, negative = inhibition) at 10uM” value is 23.3%.

With `CCCC(=O)c1ccc(-c2ccccc2)cc1`, the “hERG current change (%, negative = inhibition) at 10uM” value is on record as -4.95%. The value for `COC(=O)c1cc(-c2cccc([N+](=O)[O-])c2)c2c(=O)[nH]c(=O)n(C)c2n1` was 6.48%; that for `N#Cc1ccc(Sc2ccccn2)c([N+](=O)[O-])c1` was -61.5%. In the case of `O=C(OCc1cccc(Cl)c1)c1cc([N+](=O)[O-])ccc1N1CCOCC1` it was -38.7%. On to `Cc1ccc(NC(=O)c2nsc(Cl)c2Cl)cc1`, for which the “hERG current change (%, negative = inhibition) at 10uM” value stood at 5.34%. In the case of `COc1cc(Cl)ccc1NC(=O)COc1ccccc1C(=O)NN` it was -15.4%; in that of `Cc1ccc(NC(=O)Nc2ccccc2)c(Br)c1`, -1.55%. The value for `Cc1cc(OCC(=O)N2CCCC2)ccc1Cl` was -0.71%; that for `S=c1nc(NCCc2ccccc2Cl)c2ccccc2[nH]1` was 20%.

On to `COc1ccc(NC(=O)CN(Cc2ccccc2)Cc2ccccc2)cc1S(N)(=O)=O`, for which the “hERG current change (%, negative = inhibition) at 10uM” value amounted to -36.7%.

On to `COc1cccc(OC)c1C(=O)Nc1ccc(CN2CCCCC2)cc1`, for which the “hERG current change (%, negative = inhibition) at 10uM” value was 10.6%. In the case of `COc1cccc(N2CCN(C(=O)c3ccc(CS(=O)Cc4ccc(Cl)cc4)o3)CC2)c1` (stereo not drawn) it was -41.8%.

Consider `Cc1sc2nc(C3CC3)nc(N3CCN(C(=O)c4ccccc4F)CC3)c2c1C.Cl`, for which the “hERG current change (%, negative = inhibition) at 10uM” value is given as -37.6%. Consider `O=[N+]([O-])c1ccc(CN2CCOCCOCCN(Cc3ccc([N+](=O)[O-])cc3)CCOCC2)cc1`, for which the “hERG current change (%, negative = inhibition) at 10uM” value was -77.8%.

In the case of `COc1ccc(S(=O)(=O)N2CCCCC2)cc1NC(=O)CSc1ncnc2ccccc12`, the “hERG current change (%, negative = inhibition) at 10uM” value is -51.2%. The value for `Cn1c(=O)c2[nH]c(-c3ccccc3O)nc2n(C)c1=O` was 23%.

In the case of `CC1(C)CC(CC(=O)Nc2ccc([N+](=O)[O-])cc2)C(=O)O1` (stereo not drawn), the “hERG current change (%, negative = inhibition) at 10uM” value is given as -22.5%. In the case of `Cc1cc(C)cc(NC(=O)COC(=O)CCCC2=NS(=O)(=O)c3ccccc3N2)c1`, the “hERG current change (%, negative = inhibition) at 10uM” value is reported as -55.9%.

Take `Cc1ccc(S(=O)(=O)/N=c2\scc(C)n2C)cc1`: the “hERG current change (%, negative = inhibition) at 10uM” value is listed as 0.491%. The value for `COc1ccc(CNC(=O)C2CCN(C(=O)c3cccc(Cl)c3)CC2)cc1` was -44.9%. For the molecule `CC(C)N(Cc1nc(-c2ccc(Cl)cc2)no1)Cc1nccn1C`, the “hERG current change (%, negative = inhibition) at 10uM” value is given as -50.4%. In the case of `Cc1cccc(NS(=O)(=O)c2c(C(=O)N3CCCC3)c(C)n(C)c2C)c1` it was 18.1%. Turning to `CN(C)CCCNC(=O)c1cc(C(=O)C2CCCCC2)c[nH]1`, the “hERG current change (%, negative = inhibition) at 10uM” value is -3.99%. The value for `O=C(c1ccc(Br)o1)N1CCN(c2ccccn2)CC1` was -19.3%; that for `COc1ccccc1NC(=O)CN(Cc1ccco1)C(=O)c1ccc(Cl)nc1` was -28.4%; that for `CC1(C)CC(CC(=O)O)(c2ccc(F)cc2)CCO1` (stereo not drawn) was 3.33%. In the case of `O=C(c1cccnc1)N1N=C(C2CCCCC2)CC1(O)C(F)(F)F` (stereo not drawn) it was -0.742%; in that of `CCCCC(=O)Nc1cc(Cl)ccc1C(=O)O`, 27.6%. The value for `Cc1c(NC(=O)Cn2cc([N+](=O)[O-])cn2)c(=O)n(-c2ccccc2)n1C` was 11.7%; that for `COc1ccc(CNC(=O)C2CCN(S(=O)(=O)c3cccc4nonc34)CC2)cc1` was -0.634%. As for `COC(=O)c1c(C)[nH]c(C(=O)COc2ccc3ccc(=O)oc3c2)c1C`, the “hERG current change (%, negative = inhibition) at 10uM” value is given as 11.5%. Regarding `CN1CCN(CCCNC(=O)CCN2C(=O)COc3ccccc32)CC1`, the “hERG current change (%, negative = inhibition) at 10uM” value is 0.334%.

For the molecule `Cc1ccc(NC(=O)CN(C)S(=O)(=O)c2cccc3cccnc23)c(C)c1`, the “hERG current change (%, negative = inhibition) at 10uM” value is reported as 4.3%. In the case of `C=CCn1c(SCc2ccc(C#N)cc2)nnc1-c1cccc(OC)c1` it was -67.4%; in that of `C#CCNC(=O)C1=C[C@H](c2coc3ccccc3c2=O)C[C@H](OCCCCO)O1`, -45%; in that of `CC(C)CC(c1nnnn1Cc1ccccc1)N1CCN(C(=O)c2ccco2)CC1` (stereo not drawn), -63.4%. In the case of `CC(C)CCOP(=O)(c1ccc(N(C)C)cc1)C(O)c1ccc(Cl)cc1Cl` (stereo not drawn) it was 0.259%; in that of `C#CCNc1ccncc1S(=O)(=O)NC(=O)NC(C)C.O=[N+]([O-])O`, -1.14%. Regarding `NC(=O)C1(N2CCCCC2)CCN(C2CC(=O)N(Cc3ccc(N4CCCC4=O)cc3)C2=O)CC1` (stereo not drawn), the “hERG current change (%, negative = inhibition) at 10uM” value is 5.32%.

Take `O=C(NC1CC1)c1sccc1-n1cccc1`: the “hERG current change (%, negative = inhibition) at 10uM” value is 8.56%. Consider `COc1ccc(Nc2nc(N)nc(CSC(=S)N3CCC(C)CC3)n2)cc1`, for which the “hERG current change (%, negative = inhibition) at 10uM” value stood at -5.86%. For `Oc1ccc2ccccc2c1CN1CCOCC1`, the “hERG current change (%, negative = inhibition) at 10uM” value is listed as -6.06%. Consider `O=[N+]([O-])c1cc(Cl)ccc1Sc1ccccn1`, for which the “hERG current change (%, negative = inhibition) at 10uM” value worked out at 3.65%. In the case of `CN(C(=O)c1ccc(C#N)cc1)c1nnc(-c2cnccn2)s1` it was -8.93%; in that of `CC(C)NC(=O)c1ccccc1NC(=O)C1CC(=O)N(C(C)C)C1` (stereo not drawn), 42.9%; in that of `CCOc1ccc(CN2CCN(S(=O)(=O)c3ccc(NC(C)=O)cc3)CC2)cc1.O=C(O)C(=O)O`, -50.4%. The value for `CCOc1ccc(C(C(=O)NC2CCCC2)N(C(=O)c2snc(C(N)=O)c2N)C2CCCC2)cc1` (stereo not drawn) was -51.1%; that for `CCCCn1c(N)c(N(CCOC)C(=O)C2CC(=O)N(c3cccc(SC)c3)C2)c(=O)[nH]c1=O` (stereo not drawn) was 14.4%; that for `Cc1c(C(=O)N2CCOCC2)oc2ccccc12` was 5.05%. In the case of `COc1ccc(NC(=O)CN(C)CC(=O)Nc2cccc(C(C)=O)c2)cc1` it was 18.5%; in that of `CCN(CC)C(=O)N1CCN(c2c([N+](=O)[O-])c(=O)oc3ccccc23)CC1`, -25.7%.

Take `O=C(COC(=O)CNC(=O)c1ccc(F)cc1)Nc1cccc(S(=O)(=O)N2CCCC2)c1`: the “hERG current change (%, negative = inhibition) at 10uM” value is -12%.

As to `CC(C)(C)OC(=O)NNC(=O)NC12CC3CC(CC(C3)C1)C2`, the “hERG current change (%, negative = inhibition) at 10uM” value worked out at -4.97%. In the case of `Cc1cc(C)n2nc(SCC(=O)c3cc(C)n(CC4CCCO4)c3C)nc2n1` (stereo not drawn) it was 1.05%; in that of `CCCCCC(=O)N1CCN(CCN=CC2=C(O)CC(c3ccc(OC)cc3)CC2=O)CC1` (stereo not drawn), -74.1%; in that of `O=S1(=O)c2cccc3cccc(c23)N1Cc1nnc(-c2ccccc2Br)o1`, -9.83%. As to `O=C(Nc1cc(S(=O)(=O)N2CCCCC2)ccc1Cl)C1=NN(c2ccccc2)C(=O)CC1`, the “hERG current change (%, negative = inhibition) at 10uM” value is reported as 12.6%. Turning to `COc1cccc(/C=N/NC(=O)c2[nH]c(C)c(C(=O)N/N=C/c3cccc(OC)c3O)c2C)c1O`, the “hERG current change (%, negative = inhibition) at 10uM” value was 11.7%. In the case of `CSc1ccc(S(=O)(=O)NCC(=O)OCC(=O)NCc2cccs2)cc1[N+](=O)[O-]` it was -44.5%.

Regarding `Cc1ccc(CSCC(=O)Nc2cc(S(=O)(=O)N3CCOCC3)ccc2OC(C)C)cc1`, the “hERG current change (%, negative = inhibition) at 10uM” value is listed as -30.5%. The value for `[O-][Cl+3]([O-])([O-])[O-].c1ccc(-c2cc(-c3ccccc3)[n+](-c3ccccc3)c(-c3ccccc3)c2)cc1` was -71.3%.

Regarding `CCn1c(NCc2ccc(N(C)C)cc2)nc2ccccc21`, the “hERG current change (%, negative = inhibition) at 10uM” value is reported as -41.2%. For `Cc1cc(/C=C(/C#N)C(=O)O)c(C)n1-c1cccc2ccccc12`, the “hERG current change (%, negative = inhibition) at 10uM” value is listed as 20.1%.

Regarding `COC(=O)c1ccccc1N1CCS(=O)(=O)CC1`, the “hERG current change (%, negative = inhibition) at 10uM” value came out at 18.3%.

Consider `Cc1ccccc1-c1nc(CS(=O)CC(=O)NCc2ccccc2)c(C)o1` (stereo not drawn), for which the “hERG current change (%, negative = inhibition) at 10uM” value was -21%.

Turning to `CC(=O)N1N=C(c2ccc(Cl)cc2)CC1c1ccco1` (stereo not drawn), the “hERG current change (%, negative = inhibition) at 10uM” value is recorded as 7.11%.

Values taken from publication PMC4336329 (PLoS ONE, 2015).
